# According to PubChem BioAssay (NCATS):
# Calls of active or inactive are those of the source. Calls follow the shape of the dose curve; as a rule, active = well fitted curve in the direction sought with a large enough effect; inconclusive = small, poorly fitted or top-dose-only effect, or another doubt; inactive = no such curve, though single readings can be large or run the other way.
# Target: Hexokinase-4 (Homo sapiens) + Glucokinase regulatory protein (Homo sapiens) (UniProt P35557+Q14397)
# Sequence (P35557 whole entry, looked up): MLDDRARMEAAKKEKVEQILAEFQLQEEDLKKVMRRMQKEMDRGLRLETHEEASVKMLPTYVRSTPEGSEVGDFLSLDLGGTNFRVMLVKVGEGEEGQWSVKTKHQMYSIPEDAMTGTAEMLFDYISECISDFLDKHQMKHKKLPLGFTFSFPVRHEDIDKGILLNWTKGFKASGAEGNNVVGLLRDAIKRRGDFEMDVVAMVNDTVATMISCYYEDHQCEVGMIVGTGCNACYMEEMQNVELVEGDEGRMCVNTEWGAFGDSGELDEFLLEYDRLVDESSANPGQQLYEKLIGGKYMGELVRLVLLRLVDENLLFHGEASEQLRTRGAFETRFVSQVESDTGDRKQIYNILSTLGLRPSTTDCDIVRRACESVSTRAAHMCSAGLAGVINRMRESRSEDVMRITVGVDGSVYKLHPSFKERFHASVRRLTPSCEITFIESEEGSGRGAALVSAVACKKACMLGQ
# Sequence (Q14397 whole entry, looked up): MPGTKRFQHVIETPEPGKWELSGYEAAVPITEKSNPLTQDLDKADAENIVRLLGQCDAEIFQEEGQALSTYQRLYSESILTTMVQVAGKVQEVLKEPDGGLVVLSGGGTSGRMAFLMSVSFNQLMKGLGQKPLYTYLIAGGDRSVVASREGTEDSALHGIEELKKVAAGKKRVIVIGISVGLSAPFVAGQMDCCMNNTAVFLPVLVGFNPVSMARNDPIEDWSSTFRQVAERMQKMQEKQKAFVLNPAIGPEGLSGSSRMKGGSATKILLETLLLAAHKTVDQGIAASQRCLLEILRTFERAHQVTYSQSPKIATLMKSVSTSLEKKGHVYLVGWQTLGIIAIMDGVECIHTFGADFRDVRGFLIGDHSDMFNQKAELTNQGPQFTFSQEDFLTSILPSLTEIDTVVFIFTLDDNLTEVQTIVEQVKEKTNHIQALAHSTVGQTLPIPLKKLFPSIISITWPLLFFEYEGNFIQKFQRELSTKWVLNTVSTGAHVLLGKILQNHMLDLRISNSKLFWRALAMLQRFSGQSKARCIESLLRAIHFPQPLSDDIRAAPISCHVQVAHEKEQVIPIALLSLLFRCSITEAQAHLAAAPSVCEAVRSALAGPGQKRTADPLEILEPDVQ
# Assay: qHTS assay for inhibitors of recombinant human GCK-GKRP interaction: HTRF assay (AID 743207)
# Method in brief: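 HTRF binding of 5 nM GST-GCK and 5 nM FLAG-GKRP with 2 uM S6P in pH 7.1 Hepes buffer (MgCl2, KCl, DTT, Tween 20, BSA). Anti-FLAG XL665 and anti-GST donor added, 60 min at room temperature; 665/615 nm read, normalized to with- and without-GCK controls.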
smiles,measurement,value
CN1Cc2c(N)cccc2C(c2ccccc2)C1 (stereo unspecified),outcome,inactive
